Changes are numbered by the printed parent chain.
How the values were obtained:
Test in all cases: HT-SELEX; high values mean tight binding
Conditions in all cases: protein: recombinant; vector His6-GST; dsDNA, one strand shown
SALL4 ZFC4 WT (HT-SELEX) = biological target: T1, SALL4 ZFC4 WT (HT-SELEX) (Mus musculus, UniProt Q8BX22 870-940)
T1 sequence: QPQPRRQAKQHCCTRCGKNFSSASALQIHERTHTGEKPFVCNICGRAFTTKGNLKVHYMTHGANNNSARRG
Summary of the method: (§1)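 Purified recombinant mouse SALL4 zinc finger cluster 4 (residues 870–940, 1 µg) and library DNA (1.5 µg first cycle, 200 ng later) were incubated for 10 min at room temperature in 100 µl of 10 mM Tris–HCl pH 7.5, 50 mM NaCl, poly(dI-dC) and DTT. After Ni2+ bead capture and up to 6 triplicate cycles of selection, DNA was MiSeq-sequenced and scanned for 6-mers. Binding signal is the fold change in each canonical k-mer's read fraction relative to the initial random library.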

[1] = biological target: T2, SALL4 ZFC4 R900W (HT-SELEX) (Mus musculus, UniProt Q8BX22 870-940, R900W)
T2 sequence: T1 sequence with R31W
Summary of the method: as §1

[2] = biological target: T3, SALL4 ZFC4 G921D (HT-SELEX) (Mus musculus, UniProt Q8BX22 870-940, G921D)
T3 sequence: T1 sequence with G52D
Summary of the method: as §1

| Sequence | binding signal (SALL4 ZFC4 WT (HT-SELEX)) [fold-change vs cycle 0] | binding signal [1] [fold-change vs cycle 0] | binding signal [2] [fold-change vs cycle 0] |
| --- | --- | --- | --- |
| TTATAA | 4.21 ± 0.59 | 2.77 ± 0.289 | 2.3 ± 0.394 |
| ATATCC | 1.52 ± 0.0519 | 1.43 ± 0.0827 | 1.37 ± 0.0764 |
| ATTAAG | 2.1 ± 0.107 | 2.09 ± 0.139 | 1.82 ± 0.22 |
| CTGTTA | 1.37 ± 0.0494 | 1.47 ± 0.0717 | 1.39 ± 0.112 |
| GGTTAC | 0.891 ± 0.0455 | 1.05 ± 0.0396 | 1.01 ± 0.0443 |
| AATTAT | 4.89 ± 0.536 | 2.6 ± 0.249 | 2.25 ± 0.303 |
| GCACTA | 0.57 ± 0.0256 | 0.649 ± 0.0265 | 0.725 ± 0.019 |
| GGACCA | 0.389 ± 0.0179 | 0.466 ± 0.011 | 0.557 ± 0.0733 |
| ATCATA | 2.91 ± 0.29 | 2.08 ± 0.118 | 1.88 ± 0.177 |
| CTTATC | 1.5 ± 0.0472 | 1.62 ± 0.0833 | 1.44 ± 0.0973 |
| ATTACC | 1.49 ± 0.0761 | 1.51 ± 0.105 | 1.43 ± 0.105 |
| AACTTC | 1.37 ± 0.0514 | 1.52 ± 0.0544 | 1.4 ± 0.0625 |
| GGGGGA | 0.31 ± 0.0219 | 0.349 ± 0.0327 | 0.439 ± 0.0654 |
| ACTGTG | 0.743 ± 0.0431 | 0.842 ± 0.0558 | 0.876 ± 0.035 |
| CTGAGC | 0.348 ± 0.00959 | 0.42 ± 0.0161 | 0.535 ± 0.0354 |
| GTACGA | 0.706 ± 0.0277 | 0.794 ± 0.0311 | 0.843 ± 0.0399 |
| ATCGAA | 1.17 ± 0.0408 | 1.16 ± 0.0416 | 1.2 ± 0.0145 |
| AGATGC | 0.625 ± 0.0322 | 0.721 ± 0.0174 | 0.833 ± 0.0268 |
| GCAGAA | 0.567 ± 0.022 | 0.629 ± 0.0163 | 0.688 ± 0.0217 |
| GAATTC | 1.29 ± 0.0387 | 1.38 ± 0.0509 | 1.33 ± 0.0652 |
| ATCACC | 0.917 ± 0.0379 | 0.988 ± 0.0223 | 1.06 ± 0.0273 |
| AAAATT | 3.32 ± 0.292 | 2.14 ± 0.119 | 1.94 ± 0.175 |
| CCCAGA | 0.431 ± 0.0214 | 0.51 ± 0.0216 | 0.583 ± 0.0525 |
| CGATAC | 0.695 ± 0.052 | 0.793 ± 0.033 | 0.902 ± 0.0425 |
| ACCTTG | 0.8287 ± 0.00258 | 0.986 ± 0.024 | 1 ± 0.0262 |
| CAAATA | 1.9 ± 0.117 | 1.72 ± 0.1 | 1.55 ± 0.137 |
| CAATTC | 1.19 ± 0.016 | 1.29 ± 0.063 | 1.25 ± 0.0527 |
| CACAGA | 0.669 ± 0.0131 | 0.784 ± 0.0217 | 0.8476 ± 0.00739 |
| CTTTGA | 1.2 ± 0.0763 | 1.36 ± 0.0716 | 1.33 ± 0.077 |
| AACACC | 0.749 ± 0.0181 | 0.848 ± 0.0177 | 0.89 ± 0.0213 |
